Assay results from publication PMC5540273 (PLoS ONE, 2017).

Legend:
Conditions in all cases: concentration: 1 μM,replicates: in singlicate; n = 1
EPHA7 = system: EPHA7
EPHA8 = system: EPHA8
EPHB1 = system: EPHB1
EPHB2 = system: EPHB2
EPHB3 = system: EPHB3
EPHB4 = system: EPHB4
EPHB6 = system: EPHB6
ERBB2 = system: ERBB2
ERBB3 = system: ERBB3
ERBB4 = system: ERBB4
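Also: KINOMEscan kinase panel screen.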

Compound	%Inh (EPHA7)	%Inh (EPHA8)	%Inh (EPHB1)	%Inh (EPHB2)	%Inh (EPHB3)	%Inh (EPHB4)	%Inh (EPHB6)	%Inh (ERBB2)	%Inh (ERBB3)	%Inh (ERBB4)
CS(=O)(=O)c1cccc(CNc2nc(Nc3ccc4c(c3)[C@@H]3C[C@@H]4CNC3=O)ncc2C(F)(F)F)c1	63%	0%	40%	19%	5%	16%	72%	15%	0%	20%
CCn1c(-c2nonc2N)nc2cncc(Br)c21 [SB-738004]	0%	0%	0%	12%	0%	13%	29%	60%	43%	11%
COc1ccc(Nc2nccc(N3CCC(NC(=O)c4cccc(C#N)c4)C3)n2)cc1 (stereo not drawn) [GSK1379730]	3%	18%	0%	0%	3%	0%	0%	0%	0%	0%
CSc1nccc(-c2c(-c3ccc(F)cc3)ncn2CCCN2CCOCC2)n1.Cl [SB-217146]	0%	0%	11%	0%	0%	0%	0%	7%	0%	0%
COc1cccc(C2=C(Nc3cccc(Cl)c3)C(=O)NC2=O)c1 [SB-341556]	7%	20%	0%	0%	17%	4%	29%	0%	0%	0%
O=C(Nc1ccc(Oc2ccc3nc(NC(=O)C4CC4)cn3n2)c(F)c1)c1cccn(-c2ccccc2)c1=O	0%	79%	39%	60%	6%	35%	77%	15%	30%	1%
COc1cccc(CNC(=O)NC2CCN(c3ccnc(Nc4cc(OC)c(OC)c(OC)c4)n3)C2)c1 (stereo not drawn) [GSK1379765]	6%	13%	13%	0%	20%	8%	92.6%	17%	28%	38%
O=C(Nc1cccc(C(F)(F)F)c1)c1cccc(Oc2ccc3nccn3n2)c1	5%	27%	20%	9%	12%	23%	12%	0%	40%	0%
N#Cc1cccc(C(=O)NC2CCN(c3ccnc(Nc4ccc(F)cc4)n3)C2)c1 (stereo not drawn) [GSK1379708]	0%	0%	9%	0%	13%	5%	0%	9%	0%	10%
Cn1ccc2ncnc(Oc3ccc(NC(=O)Nc4ccnc(C(F)(F)F)c4)c(Cl)c3)c21	6%	14%	5%	28%	25%	20%	36%	20%	0%	0%
CS(=O)c1ccc(-c2coc3ccc(-c4n[nH]c(=O)o4)cc23)cc1 (stereo not drawn)	0%	0%	0%	12%	0%	0%	25%	0%	13%	5%
O=C(NOCC1CC1)c1cc(Br)c(F)c(F)c1Nc1ccc(I)cc1Cl	0%	0%	5%	5%	0%	0%	0%	44%	0%	0%
COc1cc2nccc(Nc3ccc(Oc4ccccc4)cc3)c2cc1OC.Cl [GI261656]	0%	0%	9%	0%	0%	3%	90.9%	80%	99.6%	85%
CS(=O)(=O)Nc1ccc(-c2ccnc3[nH]ccc23)cc1 [GSK993273]	13%	18%	19%	6%	18%	0%	5%	15%	0%	0%
O=c1[nH]cc(-c2ccc(O)cc2)c2sc(-c3ccncc3)cc12 [GSK1033723]	0%	2%	0%	26%	15%	13%	0%	28%	0%	2%
Cc1nnc(-c2ccc3occ(-c4ccc(S(C)=O)cc4)c3n2)o1 (stereo not drawn)	0%	0%	0%	0%	10%	12%	0%	17%	0%	0%
CC(C(=O)NC1CCN(c2ccnc(Nc3ccc(F)cc3)n2)C1)c1ccc(Cl)cc1 (stereo not drawn) [GSK1379713]	5%	14%	10%	0%	0%	0%	0%	25%	0%	0%

Compound	%Inh (EPHA7)	%Inh (EPHA8)	%Inh (EPHB1)	%Inh (EPHB2)	%Inh (EPHB3)	%Inh (EPHB4)	%Inh (EPHB6)	%Inh (ERBB2)	%Inh (ERBB3)	%Inh (ERBB4)
C[C@@H](Oc1cc(-n2cnc3cc(-c4cnn(C)c4)ccc32)sc1C(N)=O)c1ccccc1Cl [GSK580432]	4%	34%	29%	0%	16%	19%	93.7%	0%	0%	0%
COc1cc2ncn(-c3cc(OCC4CCCCC4)c(C(N)=O)s3)c2cc1OC [GSK204559]	17%	29%	10%	0%	21%	8%	64%	0%	0%	0%
O=C(Nc1n[nH]c2cc(-c3ccco3)ccc12)C1CC1 [SB-737447]	0%	0%	0%	0%	6%	0%	34%	0%	0%	0%
COc1cc(Nc2nccc(N3CCC(NC(=O)c4cccc(C#N)c4)C3)n2)cc(OC)c1OC (stereo not drawn) [GSK1379751]	0%	0%	4%	0%	8%	19%	86%	41%	16%	31%
CN(c1cccc(CNc2nc(Nc3ccc4c(c3)CC(=O)N4)ncc2C(F)(F)F)c1)S(C)(=O)=O	33%	0%	20%	14%	1%	5%	56%	26%	0%	6%
Cc1cccc(-c2nc(Nc3ccncc3)c3sccc3n2)n1 [GW869641]	6%	2%	15%	6%	16%	0%	30%	29%	29%	13%
CC(=O)Nc1nc2cnc(Nc3cc(NC(=O)c4cccc(CC(C)(C)C#N)c4)ccc3C)nc2s1	4%	72%	11%	55%	13%	37%	61%	42%	9%	0%
O=C(NCC1CC1)c1ccc(-c2cc(C(=O)NC3CC3)ccc2F)cc1 [GW810445]	0%	3%	4%	0%	0%	0%	0%	11%	0%	33%
CCn1c(-c2nonc2N)nc2cncc(CNC3CCNCC3)c21.Cl [SB-747651]	9%	0%	12%	0%	8%	0%	0%	21%	8%	0%
CC(=O)c1c(-c2ccncc2)[nH]c(-c2ccncc2)c1C [GW493036]	1%	6%	12%	0%	3%	18%	0%	0%	17%	34%
Cc1ccc2c(-c3ccnc(Nc4ccc(C(F)(F)F)cc4)n3)cnn2n1 [GW819776]	0%	6%	14%	0%	7%	0%	14%	0%	0%	5%
C[C@@H](Oc1cc(-n2cnc3cc(-c4ccncc4)ccc32)sc1C(N)=O)c1ccccc1Cl [GSK479719]	8%	15%	9%	0%	18%	12%	0%	0%	0%	0%
COc1cc2c(Nc3ccc(NC(=O)c4ccccc4)cc3)ncnc2cc1OCCCN1CCOCC1 [GSK301329]	6%	12%	20%	0%	5%	2%	79%	72%	0%	85%
Cl.Nc1n[nH]c2cc(-c3ccccn3)ccc12 [GSK2189892]	0%	0%	4%	0%	4%	0%	18%	9%	0%	0%
c1ccc(Oc2ccc(Nc3ccnc4ccc(-c5ccccn5)cc34)cc2)cc1 [GW407034]	0%	14%	0%	5%	1%	13%	49%	90.3%	89%	88%
CCCC(=O)Nc1n[nH]c2ncccc12 [SB-601436]	0%	0%	0%	0%	12%	16%	0%	0%	0%	0%
